Assay results as given in PubChem BioAssay AID1159580 (chemical genetic matrix, 2015).
In all, about 5,500 compounds went through this assay and about 2,000 (36%) were called active. Not shown: some 18% with an inconclusive outcome. Rule as the data show it: active = normalized growth mostly below about 0.91 (no sharp cut-off); inconclusive = no clear call, values can overlap the other calls; inactive = mostly above about 0.92. The list shows a part of the results.

Assay: chemical genetic growth profiling, strain panel (AID 1159580);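 also: tested at 20 µM; growth read once vehicle control cultures reached saturation at 30 °C; 1 = growth at the plate median or of vehicle wells; lower values mean less growth of the strain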
Conditions: growth OD

Measured: normalized growth

Cc1cccc(C)c1NC(=O)C1CCCCN1C (configuration not stated)
inactive: S. cerevisiae deletion strains, locus YJR075W, strain HOC1, active compounds read low 1 | S. cerevisiae deletion strains, locus YKL009W, strain mrt4, active compounds read low 1.04 | S. cerevisiae deletion strains, locus YKL068W, active compounds read low 0.999 | S. cerevisiae deletion strains, locus YKL085W, strain MDH1 (second series), active compounds read low 1 | S. cerevisiae deletion strains, locus YKL085W, strain MDH1, active compounds read low 1 | S. cerevisiae deletion strains, locus YKL160W, strain elf1, active compounds read low 0.994 | S. cerevisiae deletion strains, locus YKL190W, strain CNB1, active compounds read low 0.982 | S. cerevisiae deletion strains, locus YKR001C, strain vps1, active compounds read low 1.01 | S. cerevisiae deletion strains, locus YKR026C, strain gcn3, active compounds read low 0.979 | S. cerevisiae deletion strains, locus YKR091W, strain srl3, active compounds read low 0.994 | S. cerevisiae deletion strains, locus YLL001W, strain dnm1, active compounds read low 0.99 | S. cerevisiae deletion strains, locus YLL026W, active compounds read low 0.991 | S. cerevisiae deletion strains, locus YLL041C, strain sdh2, active compounds read low 1 | S. cerevisiae deletion strains, locus YLR027C, strain aat2, active compounds read low 0.992 | S. cerevisiae deletion strains, locus YLR039C, strain RIC1, active compounds read low 1.01 | S. cerevisiae deletion strains, locus YLR058C, strain SHM2, active compounds read low 1 | S. cerevisiae deletion strains, locus YLR102C, strain apc9, active compounds read low 1.02 | S. cerevisiae deletion strains, locus YLR113W, strain HOG1, active compounds read low 1.01 | S. cerevisiae deletion strains, locus YLR221C, strain rsa3, active compounds read low 0.996 | S. cerevisiae deletion strains, locus YLR258W, strain gsy2, active compounds read low 0.991 | S. cerevisiae deletion strains, locus YLR262C, strain YPT6 (second series), active compounds read low 0.986 | S. cerevisiae deletion strains, locus YLR262C, strain YPT6, active compounds read low 0.996 | S. cerevisiae deletion strains, locus YLR268W, strain sec22, active compounds read low 1.02 | S. cerevisiae deletion strains, locus YLR320W, strain mms22, active compounds read low 0.976 | S. cerevisiae deletion strains, locus YLR330W, strain CHS5, active compounds read low 1.01 | S. cerevisiae deletion strains, locus YLR342W, strain FKS1 (second series), active compounds read low 1.03 | S. cerevisiae deletion strains, locus YLR342W, strain FKS1, active compounds read low 0.992 | S. cerevisiae deletion strains, locus YLR357W, strain rsc2, active compounds read low 0.972 | S. cerevisiae deletion strains, locus YLR370C, strain arc18, active compounds read low 0.978 | S. cerevisiae deletion strains, locus YLR371W, strain rom2, active compounds read low 1.02 | S. cerevisiae deletion strains, locus YLR384C, strain iki3, active compounds read low 0.985 | S. cerevisiae deletion strains, locus YLR418C, strain cdc73, active compounds read low 1.03 | S. cerevisiae deletion strains, locus YML016C, strain PPZ1, active compounds read low 1 | S. cerevisiae deletion strains, locus YML032C, strain rad52, active compounds read low 0.998 | S. cerevisiae deletion strains, locus YML120C, strain ndi1, active compounds read low 0.987 | S. cerevisiae deletion strains, locus YML124C, strain tub3, active compounds read low 1.02 | S. cerevisiae deletion strains, locus YMR058W, strain fet3, active compounds read low 0.988 | S. cerevisiae deletion strains, locus YMR078C, strain ctf18, active compounds read low 1.01 | S. cerevisiae deletion strains, locus YMR125W, strain sto1, active compounds read low 0.98 | S. cerevisiae deletion strains, locus YMR129W, active compounds read low 0.995 | S. cerevisiae deletion strains, locus YMR205C, strain PFK2, active compounds read low 0.976 | S. cerevisiae deletion strains, locus YMR223W, strain ubp8, active compounds read low 0.998 | S. cerevisiae deletion strains, locus YMR231W, strain pep5, active compounds read low 0.985 | S. cerevisiae deletion strains, locus YMR263W, strain SAP30, active compounds read low 0.997 | S. cerevisiae deletion strains, locus YMR307W, strain GAS1, active compounds read low 0.985 | S. cerevisiae deletion strains, locus YNL067W, strain RPL9B, active compounds read low 0.996 | S. cerevisiae deletion strains, locus YNL071W, strain lat1, active compounds read low 0.989 | S. cerevisiae deletion strains, locus YNL128W, strain TEP1, active compounds read low 1.01 | S. cerevisiae deletion strains, locus YNL153C, strain GIM3, active compounds read low 1.01 | S. cerevisiae deletion strains, locus YNL183C, strain NPR1, active compounds read low 0.963 | S. cerevisiae deletion strains, locus YNL209W, strain ssb2, active compounds read low 0.987 | S. cerevisiae deletion strains, locus YNL233W, strain BNI4, active compounds read low 1.01 | S. cerevisiae deletion strains, locus YNL248C, strain rpa49, active compounds read low 0.976 | S. cerevisiae deletion strains, locus YNL250W, strain rad50, active compounds read low 0.999 | S. cerevisiae deletion strains, locus YNL271C, strain bni1, active compounds read low 1.01 | S. cerevisiae deletion strains, locus YNL298W, strain CLA4, active compounds read low 1.01 | S. cerevisiae deletion strains, locus YNL307C, strain MCK1, active compounds read low 1.02 | S. cerevisiae deletion strains, locus YNL322C, strain KRE1 (second series), active compounds read low 0.966 | S. cerevisiae deletion strains, locus YNL322C, strain KRE1, active compounds read low 1.01 | S. cerevisiae deletion strains, locus YNR049C, strain mso1, active compounds read low 0.99 | S. cerevisiae deletion strains, locus YNR052C, strain pop2, active compounds read low 1 | S. cerevisiae deletion strains, locus YOL006C, strain TOP1, active compounds read low 1.02 | S. cerevisiae deletion strains, locus YOL012C, strain htz1 0.844 | S. cerevisiae deletion strains, locus YOL147C, strain pex11, active compounds read low 1.01 | S. cerevisiae deletion strains, locus YOR001W, strain rrp6, active compounds read low 0.974 | S. cerevisiae deletion strains, locus YOR061W, strain CKA2, active compounds read low 1 | S. cerevisiae deletion strains, locus YOR069W, strain VPS5, active compounds read low 0.999 | S. cerevisiae deletion strains, locus YOR070C, strain gyp1, active compounds read low 0.991 | S. cerevisiae deletion strains, locus YOR080W, strain dia2, active compounds read low 0.981 | S. cerevisiae deletion strains, locus YOR083W, strain WHI5, active compounds read low 0.989 | S. cerevisiae deletion strains, locus YOR106W, strain vam3, active compounds read low 1.01 | S. cerevisiae deletion strains, locus YOR136W, strain idh2, active compounds read low 1.02 | S. cerevisiae deletion strains, locus YOR144C, strain elg1, active compounds read low 1.01 | S. cerevisiae deletion strains, locus YOR184W, strain ser1, active compounds read low 1.02 | S. cerevisiae deletion strains, locus YOR231W, strain MKK1, active compounds read low 1.03 | S. cerevisiae deletion strains, locus YOR265W, strain rbl2, active compounds read low 1 | S. cerevisiae deletion strains, locus YOR270C, strain vph1, active compounds read low 0.981 | S. cerevisiae deletion strains, locus YOR290C, strain snf2, active compounds read low 0.999 | S. cerevisiae deletion strains, locus YOR316C, strain cot1, active compounds read low 1.01 | S. cerevisiae deletion strains, locus YPL051W, strain arl3, active compounds read low 0.993 | S. cerevisiae deletion strains, locus YPL055C, strain LGE1, active compounds read low 0.992 | S. cerevisiae deletion strains, locus YPL078C, strain atp4, active compounds read low 0.997 | S. cerevisiae deletion strains, locus YPL106C, strain sse1, active compounds read low 0.98 | S. cerevisiae deletion strains, locus YPL240C, strain hsp82, active compounds read low 1 | S. cerevisiae deletion strains, locus YPL241C, strain CIN2, active compounds read low 0.999 | S. cerevisiae deletion strains, locus YPL256C, strain CLN2, active compounds read low 1.01 | S. cerevisiae deletion strains, locus YPR119W, strain clb2, active compounds read low 1.02 | S. cerevisiae deletion strains, locus YPR141C, strain kar3, active compounds read low 1.01 | S. cerevisiae deletion strains, locus YPR163C, strain tif3, active compounds read low 1.02 | S. cerevisiae deletion strains, locus YPR167C, strain met16, active compounds read low 1.01 | S. cerevisiae deletion strains, strain wtn01, active compounds read low 1.01 | S. cerevisiae strains, strain wild type, active compounds read low 0.992
